Values joined by “and” are separate entries in the source; they are usually repeats but may differ in a detail not shown here. Equal values may be shown once. Some structures have more than one record in an assay (separate samples or runs), and their calls can disagree. Active and inactive are the calls of the source. The calls were made as follows: active = hit-call score of the fitted dose curve at least 0.9, where 1 is the maximum; inactive = score below 0.9.
Assay: ATG_NRF2_ARE_CIS: Attagene CIS-FACTORIAL HepG2 Assay for human Nuclear Factor Erythroid 2 Related Factor 2 (NFR2) response to Antioxidant Response Elements (ARE) (AID 2282992)
Conditions: HepG2 Attagene ARE/NRF2 reporter, transcription factor activity; actives raise or lower the signal
Summary of the method: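 Endogenous transcription factor activity read out as reporter transcript levels (RT-PCR plus capillary electrophoresis, fluorescence) in transiently transfected HepG2 cells. Measured at 24 h after dosing; gain or loss of signal fitted versus DMSO.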

Row | Compound | outcome | AC50
1 | Cc1cccc2c1ccc1ccccc12 | inactive | 
2 | CCCCCCCCCCCCCCCCCC[N+](C)(C)Cc1ccccc1 |  | 12.6 µM (active)
3 | O=C(OC(=O)C(F)(F)C(F)(F)F)C(F)(F)C(F)(F)F | inactive | 
4 | Cc1ccc2ccc3ccc(C)cc3c2c1 |  | 61.3 µM (active)
5 | CCCCCCC(C)(C)C(=O)O |  | 117 µM (active)
6 | COc1cc(OC)nc(NC(=O)NS(=O)(=O)Nc2ccccc2C(=O)N(C)C)n1 | inactive | 
7 | CCCCCCCCCCCC[N+](C)(C)CCCCCCCCCCCC |  | 10.4 µM (active)
8 | O=S(=O)(c1ccc(OCc2ccccc2)cc1)c1ccccc1O |  | 8.89 µM (active)
9 | CC1COCc2cc3c(cc21)C(C)(C)C(C)C3(C)C (stereo unspecified) |  | 41.2 µM (active)
10 | CCOC(C)=O | inactive | 
11 | O=C(NO)c1ccccc1 | inactive | 16.2 µM (active) and 18.5 µM (active)
12 | O=C(F)C(F)(F)C(F)(F)C(F)(F)C(F)F | inactive | 
13 | O=c1cc(-c2ccccc2)oc2ccc3ccccc3c12 |  | 182 nM (active) and 134 nM (active)
14 | Cc1ccccc1C(OCCN(C)C)c1ccccc1 (stereo unspecified) | inactive | 71.4 µM (active)
15 | O=C(O)C(F)(F)OC(F)(F)C(F)(F)OC(F)(F)C(F)(F)OC(F)(F)C(F)(F)C(F)(F)C(F)(F)F | inactive | 4.04 µM (active)
16 | COC(=O)C(F)(F)C(F)(F)C(F)(F)C(F)(F)C(F)(F)F | inactive | 
17 | CC1=NN(c2ccccc2)C(=O)C1 | inactive | 
18 | O=C(O)CCC(F)(F)C(F)(F)C(F)(F)C(F)(F)C(F)(F)F | inactive | 

Row | Compound | outcome | AC50
19 | Oc1cc2ccccc2cc1O |  | 100 µM (active)
20 | C=C(c1ccc(C(=O)O)cc1)c1cc2c(cc1C)C(C)(C)CCC2(C)C | inactive | 
21 | O=C1c2ccccc2C(=O)c2c(O)c(O)cc(O)c21 |  | 5.36 µM (active)
22 | CCOC=C(C(=O)OCC)C(=O)OCC | inactive | 
23 | OCC1CCC(CO)CC1 (stereo unspecified) | inactive | 
24 | FC(F)(F)C1(F)C(F)(F)C(F)(F)C(F)(F)C(F)(C(F)(F)F)C1(F)F (stereo unspecified) | inactive | 
25 | CCc1cccc(CC)c1N(COC)C(=O)CS(=O)(=O)O | inactive | 
26 | c1cc2cccc3c4cccc5cccc(c(c1)c23)c54 |  | 19.8 µM (active)
27 | c1cnc2c(c1)ccc1cccnc12 | inactive | 3.04 µM (active)
28 | O=C(c1cc(O)c(O)c(O)c1)c1ccc(O)c(O)c1O | inactive | 
29 | FC(F)(F)N1C(F)(F)C(F)(F)OC(F)(F)C1(F)F | inactive | 
30 | CCCCCCOC(=O)c1ccc(O)cc1 | inactive | 
31 | NNc1nc(-c2ccc([N+](=O)[O-])cc2)cs1 |  | 1.95 µM (active)
32 | CCC(C)c1ccccc1O (stereo unspecified) | inactive | 74.7 µM (active)
33 | C[N+](C)(CCCNS(=O)(=O)CCC(F)(F)C(F)(F)C(F)(F)C(F)(F)C(F)(F)C(F)(F)F)CC(=O)[O-] |  | 0.00659 µM (active)
34 | O=P(O)(O)CCC(F)(F)C(F)(F)C(F)(F)C(F)(F)C(F)(F)C(F)(F)C(F)(F)C(F)(F)F | inactive | 
35 | O=C(NCc1ncc(C(F)(F)F)cc1Cl)c1c(Cl)cccc1Cl |  | 1.97 µM (active)
36 | CCCCN(C)C | inactive | 
